About 50,000 (12%) of roughly 420,000 compounds were called active. Roughly 26% stayed inconclusive and do not appear here. Calls come from the whole dose curve; as a rule, active = well fitted inhibition curve with a large enough effect; inconclusive = small, poorly fitted or top-dose-only effect; inactive = flat fitted curve, though single readings scatter. For the sample, actives were picked, then their nearest neighbours and some compounds at random.
Test: qHTS for Inhibitors of human tyrosyl-DNA phosphodiesterase 1 (TDP1): qHTS in cells in presence of CPT; note: nearly all actives have a fitted effect of over 55% in size
Settings: chicken DT40 Tdp1-/-;hTDP1 cells + 20 nM CPT, ATP luminescence, 48 h; series mostly up to 46.2 µM; activity change, negative = growth inhibition: at the top concentration
In short: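 Chicken DT40 Tdp1-/- cells complemented with human TDP1, 400 cells/well, exposed to compounds plus 20 nM camptothecin for at least 48 h at 37 C; viability read as ATP content by CellTiter-Glo luminescence.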
% is set by controls: 0 for no effect and ±100 for the full control effect; potency is the fitted concentration of half-maximal effect.

SMILES | activity change, negative = growth inhibition | Potency
Cc1ccc(S(=O)(=O)N2CCN(C)CC2)cc1C(=O)NC1CCCCC1 | -7.5% (inactive) | 
CC(=O)C1C(c2ccc(Cl)cc2)NC(=O)NC1(O)C(F)(F)F (centres undefined) | 13.5% (inactive) | 
NC(=O)C[n+]1cccc(C(N)=O)c1 | -1.13% (inactive) | 
O=C(Nc1ccc(F)cc1)C(CCc1ccccc1)N1CCN(CC(=O)N2CCCC2)CC1 (centres undefined) | -16.7% (inactive) | 
Cc1ccnc(NC(=O)CNC(=O)c2ccccc2)c1 | 46.1% (inactive) | 
O=[N+]([O-])c1ccc(/C=C/c2ccc3cccnc3c2)cc1 |  | 7.94 µM (active)
Cc1ccc(-c2noc(CC(c3ccccc3)c3ccccc3)n2)cc1 | -27.7% (inactive) | 
Cc1cccnc1NC(=O)Cn1c(=O)oc2ccccc21 | -1.84% (inactive) | 
O=C(NC1CCCCC1)n1c(=O)oc2cc(S(=O)(=O)N3CCCCC3)ccc21 | -26.8% (inactive) | 
CCOC(=O)c1c(NC(=O)CSc2nnc(C)c(=O)[nH]2)sc2c1CCC2 | -7.67% (inactive) | 
Cc1ccc(S(=O)(=O)N2CCOCC2)cc1NC(=O)COC(=O)c1cnccn1 | -0.832% (inactive) | 
CCCC[C@@H]1CN=C(N)N1CCCC |  | 9.2 µM (active)
CCOC(=O)c1c(NC(=O)c2ccc(S(=O)(=O)N3CCCC(C)C3)cc2)sc2c1CCN(C(C)C)C2 (centres undefined) |  | 8.2 µM (active)
CCCCNC(=O)N1CCCC(N(C)CCc2ccc(OC)c(OC)c2)C1 (centres undefined) | -8.93% (inactive) | 
O=C(CNS(=O)(=O)c1cccc(C(F)(F)F)c1)Nc1ccccc1F | -25% (inactive) | 
CCC(O)CNc1nc(-n2nc(C)cc2C)nc2sc3c(c12)CC(C)(C)OC3 (centres undefined) |  | 11.6 µM (active)
CC(=O)Cc1nsc(NC(=O)c2csc3c2CCCC3)n1 | -8.51% (inactive) | 
Cc1ccc(C(=O)NC(=S)NCc2cccnc2)cc1 | -16% (inactive) | 
COC(=O)c1ccc(N2CCOCC2)c(NC(=O)c2ccc(Br)o2)c1 | 0.879% (inactive) | 
COc1cc(NC(=O)c2ccc(-c3csc(C)n3)cc2)c(OC)cc1Cl | 5.83% (inactive) | 
COC(=O)CSc1nccc(-c2cccs2)n1 | 3.52% (inactive) | 
COc1ccc(CNC(=O)c2cc(=O)c3c(C)cc(C)cc3o2)cc1 | -3.72% (inactive) | 
O=c1ccc2cc(S(=O)(=O)Nc3ccccc3F)ccc2o1 | -5.21% (inactive) | 

SMILES | activity change, negative = growth inhibition | Potency
COc1cc(COCC(O)CN2CCN(Cc3ccc4c(c3)OCO4)CC2)cc(OC)c1OC (centres undefined) | -5.21% (inactive) | 
O=C(O)C(=Cc1ccccc1[N+](=O)[O-])c1ccccc1 | -1.61% (inactive) | 
CC(=O)c1ccc(S(=O)(=O)N(C)CCCC(=O)N(C)Cc2ccccc2F)cc1 | -5.41% (inactive) | 
Cc1ccc(-c2nn(-c3ccccc3)cc2C(=O)NC2CCC(O)CC2)cc1 (centres undefined) | -21.6% (inactive) | 
COCCNc1ncnc2c1nc1n2CCCC1 | -12.6% (inactive) | 
CCN(Cc1ccncc1)C(=O)CCc1ccccc1 | -6.1% (inactive) | 
COCCN(CCOC)S(=O)(=O)c1ccc(C(=O)Nc2nc3c(s2)CCc2ccccc2-3)cc1 |  | 9.2 µM (active)
CCOC(=O)C1CCCN(C(=O)C2CCN(c3nnc(-n4cccc4)s3)CC2)C1 (centres undefined) | -2.31% (inactive) | 
O=C(COC(=O)Cc1ccccc1F)NCCc1ccccc1 | 4.14% (inactive) | 
COc1ccccc1CNC(=O)c1cc(-c2cc(Cl)ccc2C)n[nH]1 |  | 16.4 µM (active)
Cc1ccc(Nc2c(O)nc[nH]c2=O)cc1C | 8.79% (inactive) | 
COc1ccc(C(=O)COC(=O)CN2C(=O)C3CC=CCC3C2=O)c(OC)c1 (centres undefined) | -12.9% (inactive) | 
O=C(Cn1nnc(N2CCCCC2)n1)c1ccc(Cl)c(Cl)c1 | -16% (inactive) | 
CCCN(CC(=O)Nc1ccccc1C)C(=O)c1ccc(OCC(=O)N2CCOCC2)c(OCC)c1 | -11.1% (inactive) | 
COc1ccc(NC(=O)CN(C)C(=O)/C=C/c2cn(Cc3ccccc3)nc2-c2cccnc2)cc1 | -17.9% (inactive) | 
CCN(CC)c1ccc(NC(=O)CN2CCN(CC(=O)Nc3ccc(Cl)cc3)CC2)cc1 |  | 23.1 µM (active)
CCCCn1c(N)c(N(CCOC)C(=O)c2cccc(S(=O)(=O)N(C)c3ccccc3)c2)c(=O)[nH]c1=O | 0.657% (inactive) | 
CC/C(=N\NC(=O)c1c(C)nc2ccccn12)c1ccc(Cl)cc1 | -18.7% (inactive) | 
CN(Cc1ccccc1)C(=O)CCC1CCN(C(=O)c2ccco2)CC1 | 4.83% (inactive) | 
Cc1[nH]c2ccccc2c1/C=C(/C#N)C(=O)NC(C)C | -5.2% (inactive) | 
COc1cccc(/C=N/Nc2ccc(Cl)nn2)c1 | -1.57% (inactive) | 
Cc1nnc(N/N=C/c2cccs2)[nH]c1=O | -11.4% (inactive) | 
CCCCn1c(=O)c2oc3ccccc3c2n(CC(=O)Nc2ccccc2OC)c1=O | -0.588% (inactive) | 

SMILES | activity change, negative = growth inhibition | Potency
COc1ccc(C)cc1Nc1nc2ccccc2c2nnc(C)n12 | -15.5% (inactive) | 
CSc1ccc(/C=N/N2CCN(Cc3ccccc3Cl)CC2)cc1 | -24.1% (inactive) | 
O=C(c1ccc2c(c1)N(Cc1ccc(F)cc1)C(=O)c1ccccc1S2(=O)=O)N1CCN(c2ccccn2)CC1 |  | 14.6 µM (active)
Cn1c(CNC(=O)C(C)(C)C)nc2ccccc21 | 6.61% (inactive) | 
COc1ccc(NC(=O)COC(=O)C2COc3ccccc3O2)cc1 (centres undefined) | -5.6% (inactive) | 
Cn1c(CNC(=O)c2ccccc2F)nnc1SCc1ccc(F)cc1 | -7.86% (inactive) | 
COc1ccccc1C1=Nc2cccc3cccc(c23)N1 |  | 5.17 µM (active)
CC(C)C(=O)Nc1oc(-c2ccccc2)cc1C#N | 11.7% (inactive) | 
Cc1cc2c(cc1C)NC(c1ccccn1)C1=C(CC(C)(C)CC1=O)N2 (centres undefined) | -14.7% (inactive) | 
CCOC(=O)c1c(NC(=O)c2cc(-c3ccc(Cl)cc3)on2)sc2c1CCCC2 | -18.6% (inactive) | 
Cc1ccccc1CSc1nnc(-c2ccccc2)c(=O)[nH]1 | 6.06% (inactive) | 
CC1(C)CC(=O)C=C(N2CCOCC2)C1 | 13.7% (inactive) | 
COc1ccccc1CCC(=O)OCC(=O)N1CCN(S(=O)(=O)c2ccc(C)cc2C)CC1 |  | 25.9 µM (active)
CCOC(=O)[C@]12CCCC=C1N(CCC1=CCCCC1)C(=O)[C@H](CC(=O)N1CCOCC1)C2 | -80.8% (inactive) | 
C[C@H](C(=O)CC(=O)OC(C)(C)C)[C@H](O)c1ccc(C(F)(F)F)cc1 | -20.8% (inactive) | 
CCCCNC(=O)CSc1nccn1Cc1ccccc1 | -14.5% (inactive) | 
CCOc1ccc(CNC(=O)CCc2c(C)nn(-c3ccc(N4CCCCC4)nn3)c2C)cc1 |  | 25.9 µM (active)
CCc1ccc(NC(=O)NC(C)c2ccc3c(c2)OCO3)cc1 (centres undefined) | -12.2% (inactive) | 
O=[N+]([O-])c1cccc(/C=N/Nc2ncc(Br)cn2)c1 | -2.55% (inactive) | 
Cc1[nH]c2ccccc2c1C(=O)CN1CCCC(C)C1 (centres undefined) | 4.31% (inactive) | 
CC[C@]1(c2ccccc2OC)C(=O)N(C(=O)OC)N1C(=O)OC |  | 20.6 µM (active)
CC1=CC(C)(C)Nc2ccc(OC(=O)CN3C(=O)C4CCCCC4C3=O)cc21 (centres undefined) |  | 1.64 µM (active)
CCOC(=O)c1c(S(=O)(=O)Nc2ccc(CN3CCC(C)CC3)cc2)c(C)n(C)c1C | -28.8% (inactive) | 

Reference: PubChem BioAssay AID686979 (National Center for Advancing Translational Sciences (NCATS), 2013)
